Bioassay records: PubChem BioAssay, several laboratories
S1P2 blocker = S1P2 (human) receptor antagonism; O95136; cell-based S1P2 antagonist assay, inhibition at 5 uM; inhibition, % at 5 µM; 97,000 tested, 0.21% active; AID 736; in the data active = inhibition above about 45%;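 also: CRE beta-lactamase reporter cells expressing human S1P2 stimulated with S1P; 0% = agonist at EC80 alone and 100% = agonist plus reference antagonist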
S1P2 ag = S1P2 (human) receptor agonism | O95136 | S1P2-expressing cell line, agonist reporter read-out | activation, % at 4.5 µM | 97,000 tested, 0.46% active | AID 729; in the data active = activation above about 16%;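 also: 0% = vehicle low control and 100% = maximal reference agonist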
GALR2 agonist = activates the human galanin receptor 2; O43603; GALR2-expressing cells, agonist activation read-out; activation, % (concentration not given with the values); 140,000 tested, 0.48% active; in the data active = activation above about 5%, passing the limit was not always enough;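 also: 0% = vehicle buffer wells and 100% = reference agonist at full effect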
SDO1 yeast rescue = sdo1-depleted yeast growth rescue; 140,000 tested, 0.21% active; AID 817; z-score at 10 µM; S. cerevisiae sdo1-depleted JHY4D growth rescue, OD600 30 h; active compounds read high; pdr5 snq2 efflux-pump mutant strain;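 active = z-score above 3 at both the 24 hr and the 30 hr optical density reads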;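 also: z-score against mean and SD of all compound wells on the same plate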
GALR2 blocker = antagonists of human galanin receptor 2 (GALR2); O43603; GALR2-expressing cells, antagonist mode; inhibition, % at 4 µM; 140,000 tested, 0.39% active; AID 828;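 also: cells stimulated with galanin 1-16 at roughly its EC80; 0% = agonist challenge control and 100% = basal control without agonist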
FAK blocker = blocks human focal adhesion kinase activity; inhibition, %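 (tested at 7 µM)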; 97,000 tested, 0.84% active; Q05397; biochemical FAK kinase activity assay; AID 727; in the data active = inhibition above about 19%;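 also: 0% = DMSO and 100% = reference compound high control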
FAK inh confirm = confirmation of human focal adhesion kinase (FAK) inhibitors; FAK kinase biochemical inhibition assay; 750 tested, 28% active; shares compounds with FAK blocker; inhibition, % at 7 µM; in the data active = inhibition above about 19%
GALR2 ag confirm = GALR2 (human) agonism confirmed; GALR2-expressing cells, agonist activation; 460 tested, 10% active; shares compounds with GALR2 agonist; activation, % at 5.6 µM; in the data active = activation above about 8.4%;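 also: 0% = buffer-only vehicle wells and 100% = full reference agonist response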
BLA act counter = beta-lactamase activation, GALR2 counterscreen. shares compounds with GALR2 agonist. CHO NFAT-bla reporter, beta-lactamase FRET activation. activation, % at 5.6 µM. 460 tested, 10% active;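 active = activation above the screen-wide mean activation plus 3 SD, cut at about 8% in these data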;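 also: 0% = DMSO with PBS wells and 100% = thapsigargin positive control wells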
sdo1 rescue conf = SDO1-depleted yeast growth rescue confirmation. shares compounds with SDO1 yeast rescue. S. cerevisiae JHY4D (SDO1-depleted) growth rescue, OD600, 30 h; active compounds read high; efflux-deficient strain, SNQ2 and PDR5 mutated. OD recovery (concentration not given with the values). 440 tested, 44% active. AID 949;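 active = yeast growth recovered at 30 hours, either rising with dose fitted slope above 0.001 or with average optical density gain above 0.07, some results past the limit were not filed as active; inactive = growth falling with dose or no effect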;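 also: gain in OD600 from 0 h to 30 h averaged across all seven doses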
GALR2 blk conf = GALR2 (human) antagonism confirmed; shares compounds with GALR2 blocker; GALR2-expressing cells, antagonist mode, inhibition; inhibition, % at 4 µM; 480 tested, 60% active; AID 866;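 also: cells stimulated with galanin at about its EC80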
BLA inhib ctr = counter-screen for GALR2 antagonists: beta-lactamase reporter inhibitors; shares compounds with GALR2 blocker; CHO NFAT-BLA reporter, beta-lactamase FRET, thapsigargin-stimulated; inhibition, % at 4.2 µM; 480 tested, 36% active; AID 867;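 active = inhibition above the mean inhibition across tested compounds plus 3 SD, cut at about 27% in these data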;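 also: 0% = 500 nM thapsigargin stimulated wells and 100% = unstimulated BSA only wells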
Starred values were filed as active, the others as inactive; / = no result given. A selection: hits, their analogues and other compounds. The true share with any hit is near 1.9%. Rule as the data show it, unless noted: active = inhibition above about 27%; inactive = the rest.

SMILES	S1P2 blocker	S1P2 ag	GALR2 agonist	SDO1 yeast rescue	GALR2 blocker	FAK blocker	FAK inh confirm	others
Cc1sc2nc(C3CC3)nc(SCC(=O)NCc3ccco3)c2c1C	0	-1	0	-1.5	-5	31*	10
COc1cc(C2NC(=O)C(C#N)=C(S)N2c2ccc(C)cc2)ccc1OC(C)C (stereo not given)	-6	-3	91*	-0.21	-8	1	/	GALR2 ag confirm=-1;BLA act counter=-2
COC(=O)c1c(NC(=O)Cc2cccs2)sc2c1CCCC2	-14	-6	0	7.5*	-10	21*	8	sdo1 rescue conf=0.048
Nc1c(C(=O)Nc2nc3ccccc3s2)sc2nc(-c3cccs3)ccc12	73*	-13	0	-1.3	41*	49*	27*	GALR2 blk conf=49*;BLA inhib ctr=49*
CCCSc1ccc(-c2nn(-c3ccccc3)cc2/C=C(/C#N)C(=O)N2CCOCC2)cc1	/	/	-1	0.05	8	/	/
COC(=O)C1=NN(c2ccc(Cl)cc2)C2C(=O)N(c3ccccc3OC)C(=O)C12 (stereo not given)	/	/	-1	0.85	3	/	/
CCn1c(SCc2nc3cc(OC)c(OC)cc3c(=O)[nH]2)nnc1-c1ccncc1	1	-2	-2	-0.35	-17	-1	/
Cc1ccccc1NC1=C/C(=N\S(=O)(=O)c2cccs2)c2ccccc2C1=O	41	8	5	-2.6	63*	42*	32*	GALR2 blk conf=44*;BLA inhib ctr=59*
CSc1ncccc1C(=O)Nc1nc2ccc(Oc3ccccc3)cc2s1	/	/	0	-1.2	-8	/	/
CCc1ccc(NC(=O)N(C2CCC(C)CC2)C2CCN(C(C)=O)CC2)cc1 (stereo not given)	4	-2	-2	-0.03	-2	-2	/
Cc1ccc2[nH]c3c(N4CCCCCC4)ncnc3c2c1	92*	-10	1	-2	38*	42*	19	GALR2 blk conf=42*;BLA inhib ctr=14
O=C(Cc1n[nH]c(=O)[nH]c1=O)N/N=C/c1cccc(O)c1	-14	-5	15*	1.5	2	1	/	GALR2 ag confirm=-1;BLA act counter=-2
CC(=O)/C(=N/Nc1cccc(C)c1)N1CCOCC1	-8	16	-2	-1.2	12	-1	/
C=CCn1c(N2CCCCCC2)nc2c1c(=O)n(C)c(=O)n2C	6	-6	-1	0.01	-5	-5	/
CN(Cc1nc(-c2ccccn2)no1)S(=O)(=O)c1ccccc1	23	-4	10	0.06	-10	0	/	GALR2 ag confirm=0;BLA act counter=-2
CS(=O)(=O)c1ccc2nc(N)sc2c1	-11	-9	-1	1.1	8	3	/
O=C(O)c1ccccc1C(=O)Nc1ccc(S(=O)(=O)NC2CCCCC2)cc1	/	/	14*	0.06	0	/	/	GALR2 ag confirm=-1;BLA act counter=-2
CCc1nnc(NC(=O)C(C)C)s1	-33	-3	0	-0.03	-12	2	/
CCCCn1c(NC(=O)c2ccccc2)c(C#N)c2nc3ccccc3nc21	-1	12	16*	0.63	2	42*	1	GALR2 ag confirm=6;BLA act counter=14*
COc1ccccc1-c1cc(C(=O)NCCN2CCOCC2)no1	13	0	-1	1.5	8	0	/	sdo1 rescue conf=0.042
O=C1C=C(Nc2ccccc2O)c2ccccc2C1=O	5	-8	-2	-0.92	28*	23*	15	GALR2 blk conf=15;BLA inhib ctr=29*
Cc1c(C(=O)OCC2CCCO2)[nH]c2c1C(=O)CC(c1ccco1)C2 (stereo not given)	-4	-6	-1	-0.51	1	26*	4
CCN(CC)c1ccc2c(Cl)cc(=O)oc2c1	47*	9	9	-1.4	22	8	/	GALR2 ag confirm=2;BLA act counter=7
COC(=O)C1=C(C)Nc2nnnn2C1c1ccccc1Cl (stereo not given)	-3	-1	0	1.3	0	1	/
Cc1ccc(-c2c3c(nc4sc(C(N)=O)c(N)c24)CCC3)cc1	9	-1	1	-1.7	-10	22*	5
SMILES	S1P2 blocker	S1P2 ag	GALR2 agonist	SDO1 yeast rescue	GALR2 blocker	FAK blocker	FAK inh confirm	others
Cc1ccc(S(=O)(=O)N(C)Cc2nc(-c3ccccn3)no2)cc1	-3	0	-2	1.1	-4	0	/
Clc1ccc(-c2n[nH]c3c2CCC3)cc1Cl	6	-12	-3	-1.3	16	28*	15
CCN(CC)S(=O)(=O)c1ccc(C(=O)Nc2cc3oc4ccccc4c3cc2OC)cc1	/	/	0	1.2	7	/	/	sdo1 rescue conf=0.02
Cc1nnc(SCC(=O)n2c3c(c4ccccc42)CCCC3)s1	-8	-1	0	-1.2	-25	-3	/
CCOC(=O)CN1C(=O)S/C(=C/C=C/c2ccc(N(C)C)cc2)C1=O	/	/	-3	-0.55	11	/	/
O=c1c(O)c(-c2cccs2)oc2ccccc12	15	-6	-2	-1.6	29*	23*	12	GALR2 blk conf=31*;BLA inhib ctr=37*
Cc1cc(=O)[nH]c(SCC(=O)Nc2ccc(C(=O)O)cc2)n1	-5	-2	-1	0.7	1	2	/
Cc1ccc(Cn2ncc3c(N4CCN(c5ccccc5C)CC4)ncnc32)cc1	15	-5	1	-0.08	-19	4	/
Cc1c(-n2cc(C(=O)c3cc(Cl)ccc3O)cc(C#N)c2=O)c(=O)n(-c2ccccc2)n1C	17	-4	-2	-0.83	-8	-1	/
COc1ccc(C2CC3(CC(C)(C)NC(SC)=N3)Oc3cc(O)cc(C)c32)cc1 (stereo not given)	/	/	19*	0.51	-34	/	/	GALR2 ag confirm=25*;BLA act counter=84*
O=C(Cn1cnc2c(nnn2Cc2ccc(Cl)cc2)c1=O)NCc1ccco1	-25	-1	0	0.38	-7	-3	/
CC(C)CCOC(=O)C1C(c2ccccc2)C(C(=O)O)C1c1ccccc1 (stereo not given)	-4	-5	10	0.08	-9	-5	/	GALR2 ag confirm=0;BLA act counter=0
CC1=C(C)CC(C(=O)NNC(=O)c2ccccc2)C(C(=O)O)C1 (stereo not given)	8	-6	-2	-0.09	10	-3	/
COc1ccc2c(c1)[nH]c1c(N3CCN(Cc4ccc5c(c4)OCO5)CC3)ncnc12	87*	-9	0	-0.63	38*	25*	10	GALR2 blk conf=44*;BLA inhib ctr=16
CCOc1ccccc1/C=N/Nc1ccccc1[N+](=O)[O-]	17	-2	-1	1.2	2	3	/	sdo1 rescue conf=0.052
CC1(C)CC(=O)C=C(Nc2ccc(C(=O)O)cc2)C1	-9	-3	0	1.3	8	0	/
